Activity calls are given as the source filed them.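 The calls were made as follows: active = cell survival after UV exposure 2 SD above solvent-only control wells at 10 µM, confirmed on one or two repeats; inactive = the rest.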

The results in this text go back to PubChem BioAssay AID1347383 (Zoeller Lab, School of Medicine, Boston University, 2020).

This assay is described as follows: protection of CHO cells from pyrene-fatty acid UV killing, primary screen, phospholipid biosynthesis inhibitor project, ZR-82 cells, Analyticon library, screen 2 (AID 1347383).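 Also: survival reflects blocked phospholipid synthesis cutting uptake of the phototoxic fatty acid; compound and fatty acid exposure 3 h then viability read next day.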 The note with it: ZR-82 CHO cells, CellTiter Blue, at 10 µM, peroxisome-deficient CHO-K1 variant, with DGAT-1, DGAT-2 and ACAT inhibitors. On the technique in general: Alamar Blue is a resazurin reagent that responds to reducing activity.
For `CC1=CC2C3C(C(C)=C4C3[C@@](C)(O)CC[C@H]3[C@H](C)C(=O)O[C@H]43)C13C2[C@@](C)(O)CC[C@H]1[C@H](C)C(=O)O[C@@H]13` (some centres undefined), the call was inactive.

For `Nc1c(O)cccc1C(=O)O`, the result was inactive.

`COc1ccc(CCc2cc(OC)cc(=O)o2)cc1`: the outcome was inactive.

For the molecule `CC(=O)OC1C(O)C2C(C)C3=CC(=O)OC3(O)CC2C2(C)CCCC(C)(CO)C12` (centres undefined), the call was inactive.

For `CC(C)=CCc1cc(C(=O)/C=C/c2ccc(O)cc2)c(O)cc1O`, the call was inactive.

`CC(CO)C1CCC2(C)CC3C(CO)CC(O)C3C(C)(O)CC=C12` (centres undefined): the molecule was classed as inactive.

As to `C=C1CCC2C(C)(C)C(OC(C)=O)CCC2(C)C1COc1ccc2ccc(=O)oc2c1` (centres undefined), the molecule was called inactive.

Take `OC1CC(c2ccccc2)C(O)C(O)C1c1ccccc1` (centres undefined): the molecule was called inactive.

Turning to `CC1(C)C(=O)C=CC2(C)C1CC(O)C1(C)C3=CCC(c4ccoc4)C3(C)CCC21` (centres undefined), the outcome was inactive.

Regarding `C=C[C@]1(C)C[C@](O)([C@@H]2OC2(C)C)Oc2c1c(=O)oc1cccc(CC)c21`, the outcome was inactive.

Consider `O=C(O)c1ccc(OC2OC(CO)C(O)C(O)C2O)cc1` (centres undefined), for which the call was inactive.

Take `CC(C(=O)CCCCC(O)C(C)O)C(=O)N1C=CCC1` (centres undefined): the outcome was inactive.

As for `COc1ccc(-c2coc3cc(O)ccc3c2=O)cc1`, the result was inactive.

For the molecule `C=CC(=C)CCC1(C)C(C)CC(O)C23C(=CC(OC(C)=O)CC12)C(OC)OC3OC(C)=O` (centres undefined), the call was inactive.

For the molecule `CC1(C)O[C@]23C[C@H]1C[C@H](OC(=O)c1ccoc1)[C@]2(C)[C@@H](OC(=O)c1ccoc1)CCC3(C)O` (some centres undefined), the molecule was classed as inactive.

As to `CN(/C=C\c1ccccc1)C(=O)/C=C/c1ccccc1`, the molecule was called inactive.

Consider `CC(=O)C(C)C(O)C(C)c1ccc(CO)cc1/C=C/CO` (centres undefined), for which the call was inactive.

Consider `Oc1cc(O)c2c(c1)O[C@H](c1ccc(O)c(O)c1)[C@@H](O)C2`, for which the result was inactive.

`O=c1c(-c2ccc(O)cc2O)coc2cc(O)cc(O)c12`: the molecule was called inactive.

Consider `CCC/C=C/C=C/C1C[C@@H](O)[C@@H](O)C(=O)[C@H]1CO` (some centres undefined), for which the molecule was called inactive.

As for `COc1cc2c(cc1O)C(=O)CC1C(C)(C)C(=O)CCC21C` (centres undefined), the molecule was classed as inactive.

Consider `CNC(=O)Oc1ccc2c(c1)[C@]1(C)CCN(C)[C@@H]1N2C`, for which the molecule was called inactive.

For the molecule `O=C1c2ccc(O)cc2C(=O)c2ccc(O)cc21`, the molecule was called inactive.

As for `CCCCCC1CC(O)CC(=O)O1` (centres undefined), the outcome was inactive.

Regarding `COC1C(=O)CCC2(CO2)C1(O)C1(C)OC1CC=C(C)C` (centres undefined), the molecule was called inactive.

As for `COCc1c(OC)cc2c(c1O)C(O)OCC2` (centres undefined), the result was inactive.

In the case of `CC(=O)OC/C(=C\COc1cc(=O)oc2cccc(C)c12)CCC=C(C)C`, the result was inactive.

On to `COc1cc2c(c3c1C(=O)C[C@@H](C)O3)CCO2`, for which the molecule was called inactive.

Turning to `CC[C@H]1C(=O)CC2C3CCC4C[C@@H](O)[C@]5(O)C[C@]4(CO5)C3CC[C@@]21C` (some centres undefined), the call was inactive.

As for `COc1cc(=O)oc(C(C)C(C)O)c1CO` (centres undefined), the result was inactive.

For the molecule `COc1cc(O[C@@H]2O[C@H](CO)[C@@H](O)[C@H](O)[C@H]2O)cc2occ(-c3ccc(O)cc3)c(=O)c12`, the result was inactive.

`CC(C)(O)C(O)Cc1ccc2c(c1O)COC2` (centres undefined): the result was inactive.

On to `CC1=C[C@H]2[C@@H](CC1=O)[C@H](C)C[C@H](O)[C@H]2C(C)C`, for which the molecule was classed as inactive.

Consider `COc1cc(/C=C/c2cc(O)cc(O)c2)ccc1O`, for which the molecule was called inactive.

Consider `COc1cc(CC(C)C(C)Cc2ccc(O)c(OC)c2)ccc1O` (centres undefined), for which the molecule was classed as inactive.

In the case of `COc1cc(CC(C)C(C)Cc2ccc(O)c(O)c2)ccc1O` (centres undefined), the outcome was inactive.

`O=c1ccc2cc(O)c(O)cc2o1`: the call was inactive.

Regarding `C=C(C)[C@@H]1CC[C@]2(COC(C)=O)CC[C@]3(C)[C@H](CC[C@@H]4[C@@]5(C)CC[C@H](OC(C)=O)C(C)(C)[C@@H]5CC[C@]43C)[C@@H]12`, the call was inactive.

On to `C=C[C@H]1CN2CC[C@H]1C[C@@H]2C(O)c1ccnc2ccc(OC)cc12` (some centres undefined), for which the molecule was called inactive.
